We go through 17 molecules from article PMC8222333, “AsCas12a ultra nuclease facilitates the rapid generation of therapeutic cell medicines”.

Changes are numbered by the printed parent chain.

Targets include dAsCas12a S542R (Acidaminococcus sp., UniProt U2UMQ6 1-1307, S542R;D908A;E993A;D1235A); d-enCas12a (Acidaminococcus sp., UniProt U2UMQ6 1-1307, E174R;S542R;K548R;D908A;E993A;D1235A); d-enCas12a-Ultra (Acidaminococcus sp., UniProt U2UMQ6 1-1307, E174R;S542R;K548R;M537R;F870L;D908A;E993A;D1235A).
Holding throughout (experiment): Spec-seq (native PAGE EMSA with sequencing of bound and unbound); 25 mM Tris-HCl pH 7.4, 150 mM KCl, 5 mM MgCl2, 10% glycerol, 1 mM DTT, 40 ng/uL salmon sperm DNA; 400 nM Cas12a, 480 nM crRNA, 50 nM library, 37 C 1 h; native PAGE at room temperature; high values mean tight binding
What all share (details): protein: recombinant
Background: In EMSA bound probe runs differently from free probe, usually more slowly.
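Also: relative affinity from the bound to unbound sequence frequency ratio in Spec-seq.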

B1: AGAT (dsDNA)
DNA 1: GCTATCTAGTGCTCAGTACGCACTGAGATAGGAAACTTCTGGCAGGACCAGGTCATGAGATCGGAAGAGCACACGTCTGAACTCCAGTCA
DNA 2: TGACTGGAGTTCAGACGTGTGCTCTTCCGATCTCATGACCTGGTCCTGCCAGAAGTTTCCTATCTCAGTGCGTACTGAGCACTAGATAGC
RNA: AAUUUCUACUCUUGUAGAUAGGAAACUUCUGGCAGGACC
Turning to B1, the binding signal with dAsCas12a S542R was -8.54 lnKA; with d-enCas12a, -5.75 lnKA; with d-enCas12a-Ultra it was -3.47 lnKA.

B2: ATCC (dsDNA)
DNA 1: B1 DNA 1 with G27T, A28C, T29C
DNA 2: B1 DNA 2 with A62G, T63G, C64A
RNA: B1 RNA
Turning to B2, the binding signal was -4.3 lnKA in the assay with dAsCas12a S542R, -0.902 lnKA in the assay with d-enCas12a and -0.294 lnKA in the assay with d-enCas12a-Ultra.

B3: CAAG (dsDNA)
DNA 1: B1 DNA 1 with A26C, G27A, T29G
DNA 2: B1 DNA 2 with A62C, C64T, T65G
RNA: B1 RNA
In the case of B3, the binding signal with dAsCas12a S542R is -8.58 lnKA; with d-enCas12a, -5.75 lnKA; with d-enCas12a-Ultra, -3.48 lnKA.

B4: ATAC (dsDNA)
DNA 1: B1 DNA 1 with G27T, T29C
DNA 2: B1 DNA 2 with A62G, C64A
RNA: B1 RNA
Consider B4, for which the results for the binding signal with dAsCas12a S542R, in the assay with d-enCas12a and with d-enCas12a-Ultra were -8.39 lnKA, -4.61 lnKA and -1.84 lnKA, respectively.

B5: ATCG (dsDNA)
DNA 1: B1 DNA 1 with G27T, A28C, T29G
DNA 2: B1 DNA 2 with A62C, T63G, C64A
RNA: B1 RNA
B5: the binding signal was -6.64 lnKA with dAsCas12a S542R, -3.44 lnKA in the assay with d-enCas12a and -0.793 lnKA with d-enCas12a-Ultra.

B6: CAAA (dsDNA)
DNA 1: B1 DNA 1 with A26C, G27A, T29A
DNA 2: B1 DNA 2 with A62T, C64T, T65G
RNA: B1 RNA
As for B6, the binding signal with dAsCas12a S542R is -8.57 lnKA; in the assay with d-enCas12a, -5.66 lnKA; with d-enCas12a-Ultra, -3.35 lnKA.

B7: CAAT (dsDNA)
DNA 1: B1 DNA 1 with A26C, G27A
DNA 2: B1 DNA 2 with C64T, T65G
RNA: B1 RNA
In the case of B7, the binding signal with dAsCas12a S542R is -8.59 lnKA; with d-enCas12a, -5.72 lnKA; with d-enCas12a-Ultra, -3.43 lnKA.

B8: ATGG (dsDNA)
DNA 1: B1 DNA 1 with G27T, A28G, T29G
DNA 2: B1 DNA 2 with A62C, T63C, C64A
RNA: B1 RNA
Turning to B8, the binding signal in the assay with dAsCas12a S542R was -8.74 lnKA; in the assay with d-enCas12a it was -5.71 lnKA; with d-enCas12a-Ultra it was -3.4 lnKA.

B9: CAAC (dsDNA)
DNA 1: B1 DNA 1 with A26C, G27A, T29C
DNA 2: B1 DNA 2 with A62G, C64T, T65G
RNA: B1 RNA
Regarding B9, the values for the binding signal with dAsCas12a S542R, with d-enCas12a and with d-enCas12a-Ultra were -8.83 lnKA, -5.54 lnKA and -3.19 lnKA, respectively.

B10: CACA (dsDNA)
DNA 1: B1 DNA 1 with A26C, G27A, A28C, T29A
DNA 2: B1 DNA 2 with A62T, T63G, C64T, T65G
RNA: B1 RNA
For the molecule B10, the results for the binding signal with dAsCas12a S542R, in the assay with d-enCas12a and with d-enCas12a-Ultra were -8.06 lnKA, -2.71 lnKA and -0.596 lnKA, respectively.

B11: AGCG (dsDNA)
DNA 1: B1 DNA 1 with A28C, T29G
DNA 2: B1 DNA 2 with A62C, T63G
RNA: B1 RNA
As to B11, the binding signal with dAsCas12a S542R was -8.91 lnKA; with d-enCas12a, -4.77 lnKA; in the assay with d-enCas12a-Ultra, -1.73 lnKA.

B12: AGCA (dsDNA)
DNA 1: B1 DNA 1 with A28C, T29A
DNA 2: B1 DNA 2 with A62T, T63G
RNA: B1 RNA
Turning to B12, the binding signal with dAsCas12a S542R is -8.4 lnKA; in the assay with d-enCas12a, -3.23 lnKA; in the assay with d-enCas12a-Ultra it was -0.786 lnKA.

B13: CACC (dsDNA)
DNA 1: B1 DNA 1 with A26C, G27A, A28C, T29C
DNA 2: B1 DNA 2 with A62G, T63G, C64T, T65G
RNA: B1 RNA
B13: the binding signal in the assay with dAsCas12a S542R is -8.05 lnKA; with d-enCas12a, -1.94 lnKA; in the assay with d-enCas12a-Ultra it was -0.454 lnKA.

B14: AGGC (dsDNA)
DNA 1: B1 DNA 1 with A28G, T29C
DNA 2: B1 DNA 2 with A62G, T63C
RNA: B1 RNA
On to B14, for which the binding signal was -8.3 lnKA in the assay with dAsCas12a S542R, -5.79 lnKA with d-enCas12a and -3.34 lnKA in the assay with d-enCas12a-Ultra.

B15: AGCC (dsDNA)
DNA 1: B1 DNA 1 with A28C, T29C
DNA 2: B1 DNA 2 with A62G, T63G
RNA: B1 RNA
As for B15, the values for the binding signal with dAsCas12a S542R, with d-enCas12a and with d-enCas12a-Ultra were -8.34 lnKA, -2.31 lnKA and -0.527 lnKA, respectively.

B16: CACG (dsDNA)
DNA 1: B1 DNA 1 with A26C, G27A, A28C, T29G
DNA 2: B1 DNA 2 with A62C, T63G, C64T, T65G
RNA: B1 RNA
B16: the results for the binding signal in the assay with dAsCas12a S542R, with d-enCas12a and with d-enCas12a-Ultra were -8.68 lnKA, -4.44 lnKA and -1.41 lnKA, respectively.

B17: AGCT (dsDNA)
DNA 1: B1 DNA 1 with A28C
DNA 2: B1 DNA 2 with T63G
RNA: B1 RNA
Consider B17, for which the figures for the binding signal with dAsCas12a S542R, with d-enCas12a and in the assay with d-enCas12a-Ultra were -8.99 lnKA, -4.97 lnKA and -1.83 lnKA, respectively.
